From PubChem BioAssay
A number with no mark means an inactive call. How the calls were made is not given here.

target: Pantothenate synthetase (Mycobacterium tuberculosis (strain ATCC 25618 / H37Rv)) (UniProt P9WIL5); assay: Recombinant Mtb pantothenate synthetase (PanC) inhibitors, coupled enzyme, confirmatory (AID 375); conditions: coupled enzyme assay; at 10 µM, stronger effect = higher value;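 further: 0% = full reaction with vehicle and 100% = no enzyme background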
Sequence (P9WIL5 whole entry, looked up): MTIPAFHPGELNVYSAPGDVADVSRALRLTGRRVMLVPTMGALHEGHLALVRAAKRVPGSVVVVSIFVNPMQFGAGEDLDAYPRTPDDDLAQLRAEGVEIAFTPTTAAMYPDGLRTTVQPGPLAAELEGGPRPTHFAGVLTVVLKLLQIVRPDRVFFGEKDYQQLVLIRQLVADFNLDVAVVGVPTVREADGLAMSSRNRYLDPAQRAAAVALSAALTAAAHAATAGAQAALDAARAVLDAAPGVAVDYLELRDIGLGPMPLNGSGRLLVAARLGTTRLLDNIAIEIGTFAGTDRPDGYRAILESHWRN

SMILES | inhibition [%]
COc1ccc(N2CCN(C(=O)COc3ccc4ccccc4c3)CC2)cc1 | 2
O=C(CN1CCC(n2nnc3ccccc32)CC1)Nc1ccc2c(c1)CCC2 | 0
O=C(c1cccs1)c1cn(CC(=O)N2CCc3ccccc3C2)c2ccccc12 | 2
Cn1c(=N)n(CC(=O)O)c2ccccc21 | 9
O=S(=O)(NCc1ccccc1)c1ccc2c(c1)OCCO2 | 0
Fc1ccccc1-c1nc(NCCCN2CCOCC2)c2ccccc2n1 | 0
O=C(Nc1ccc(NC(=O)C2CC2)cn1)c1ccccc1Cl | 0
CCOC(=O)N1CCN(Cc2cc(=O)oc3ccc4ccccc4c23)CC1 | 6
Cc1csc(NC(=O)CSc2nnc(Cc3cccn3C)n2-c2ccc(F)cc2)n1 | 0
COc1cc2c(cc1NC(=O)CSc1nnc(Cc3cccs3)n1C)oc1ccccc12 | 6
CN(C)Cc1cn(CCC(=O)O)c2ccccc12 | 1
CSc1nc(C)cc(Oc2ccc(=O)n(C)n2)n1 | 0
O=S(=O)(Nc1ccc2c(c1)OCO2)c1ccc(Br)s1 | 0
CCc1nnc(NC(=O)c2ccc(S(=O)(=O)NC3CCCCC3)cc2)s1 | 0
Cc1csc2ncc(C(=O)Nc3ccccc3Cl)c(=O)n12 | 3
O=C1c2ccccc2C(=O)N1CCN1CCCCC1 | 7
O=C(NC1CCCCC1)C1CCCN1C(=O)NCc1ccccc1 (stereo not drawn) | 4
CCCOc1ccc(OCCSc2ncccn2)cc1 | 0
O=C(Nc1ccc2c(c1)C(=O)N(C1CCCCC1)C2=O)C1CCCO1 (stereo not drawn) | 6
Cc1ccc(C)c2[nH]c(=O)c(CCNC(=O)CC(C)(C)C)cc12 | 4
CCOC(=O)CSC1=Nc2ccccc2C2=NC(CC(=O)NCc3ccc(OC)cc3)C(=O)N12 (stereo not drawn) | 2
CCOC(=O)N1CCN(c2cc3nccnc3cc2F)CC1 | 6
COc1ccccc1-c1cn[nH]c(=S)n1 | 11
